# In PubChem BioAssay:
# For some assays here: Results with a measured potency or affinity are listed apart. The source made the active and inactive calls.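 How the source made its calls, unless noted: active means GFP response above 150% of the DMSO level; inconclusive means fewer than 70 events counted for a yeast strain; inactive means the rest.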
# Legend:
# [1] = target: Cell division control protein 42 homolog (Homo sapiens) (UniProt P60953); assay: activated mutant Cdc42 GTP-binding inhibitors, dose response, biochemical, multiplex bead flow cytometry, Bodipy-FL-GTP (AID 1333;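 active means fitted half-maximal concentration within the tested dose range, moderate curve steepness, a statistically real signal drop, and little compound fluorescence or tag-binding interference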)
# Cell division control protein 42 homolog (Homo sapiens), sequence (P60953 whole entry, looked up): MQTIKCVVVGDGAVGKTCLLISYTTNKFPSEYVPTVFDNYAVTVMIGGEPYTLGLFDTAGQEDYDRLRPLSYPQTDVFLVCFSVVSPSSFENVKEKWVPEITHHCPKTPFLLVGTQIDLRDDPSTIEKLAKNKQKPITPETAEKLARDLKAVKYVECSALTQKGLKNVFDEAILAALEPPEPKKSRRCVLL
# [2] = target: Cell division control protein 42 homolog (Homo sapiens) (UniProt P60953); assay: wildtype Cdc42 GTP-binding inhibitors, dose response, biochemical, multiplex bead flow cytometry, Bodipy-FL-GTP (AID 1334;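 active means fitted half-maximal concentration within the tested range, moderate curve steepness, significant signal drop, and little compound fluorescence or bead-linkage interference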); conditions: bead-based flow cytometry, Bodipy-FL-GTP binding to GST-Cdc42; at 100 µM (top of the series)
# [3] = test system: Ras-related protein Rab-7a (dog), GTP binding; assay: Rab7 GTP binding inhibitors, potency, dose response, biochemical, wildtype, multiplex bead flow cytometry (AID 1336; call rule not given here)
# [4] = target: Ras-related C3 botulinum toxin substrate 1 (Homo sapiens) (UniProt P63000); assay: wildtype Rac1 GTP binding inhibitors, dose response, biochemical, multiplex bead flow cytometry (AID 1340;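 active means dose curve with midpoint inside tested range, moderate steepness, plateau gap beyond fit error, low compound glow and bead-link interference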); conditions: GST-Rac1 beads, Bodipy-FL-GTP binding; at 100 µM (top of the series)
# [5] = target: GTPase HRas (Homo sapiens) (UniProt P01112); assay: activated Ras mutant GTP binding inhibitors, dose response, biochemical, multiplex bead flow cytometry (AID 1341;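 active means dose-response curve with midpoint inside the tested range, moderate steepness, significant amplitude and little compound fluorescence or bead-attachment interference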;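 further: GST-tagged constitutively activated Ras mutant immobilized on beads and multiplexed with other GTPases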)
# [6] = RPL19A-GFP modulators, yeast TOR pathway, confirmation, cell-based, S. cerevisiae, flow cytometry, cherry picks, mother/daughter gates (AID 2270;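 active means GFP response below 50% of the DMSO control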); conditions: S. cerevisiae RPL19A-GFP strain, 3 h, at 10 µM, stronger effect = lower value, 100 = same GFP as DMSO wells
# [7] = LAP4-GFP expression modulators in yeast, confirmation, cell-based, cherry picks, flow cytometry, mother/daughter gates (AID 2271;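 active means GFP response above 150% of the DMSO control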;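 further: ratio of sample to DMSO plate mean so 100% equals DMSO level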); conditions: S. cerevisiae LAP4-GFP strain, 3 h, at 10 µM, stronger effect = higher value
# [8] = modulators of MEP2-GFP levels in yeast, confirmation, S. cerevisiae, flow cytometry GFP, cherry picks (AID 2272;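 active means GFP response above 150% of the DMSO control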;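 further: ratio of well signal to plate DMSO mean so 100% equals DMSO level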); conditions: S. cerevisiae MEP2-GFP strain, 3 h, at 10 µM, stronger effect = higher value
# [9] = AGP1-GFP expression modulators, hit retest, confirmation, cell-based, flow cytometry, S. cerevisiae, cherry picks (AID 2273);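 further: median GFP channel fluorescence over the whole cell population gate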; conditions: S. cerevisiae AGP1-GFP strain, 3 h, at 10 µM
# [10] = modulators of CIT2-GFP expression in yeast, confirmation, S. cerevisiae, GFP fusion, cherry picks, mother/daughter gates (AID 2274); conditions: S. cerevisiae CIT2-GFP strain, flow cytometry, 3 h, at 10 µM, stronger effect = higher value
# [11] = measured here: daughter cell gate
# [12] = measured here: mother cell gate
# [13] = measured here: daughter cell gate response
# [14] = measured here: mother cell gate response
compound,measurement,setting,value
CC1(C)CC(n2[nH]c(=O)c3c2NC(=O)CSC3c2ccccc2)CCO1 (configuration not stated),outcome,[1],inactive
same,"fluorescence, percent of control (lower = inhibition)",[2],35.5%
same,outcome,[3],inactive
same,"GTP binding signal, raw median fluorescence (lower = inhibition) (MCF (arbitrary fluorescence units))",[4],266
same,outcome,[5],inactive
COc1ccc(-c2cc(=NCCCCCC(=O)O)c3cc(C)ccc3o2)cc1,outcome,[1],inactive
same,"fluorescence, percent of control (lower = inhibition)",[2],34.9%
same,outcome,[3],inactive
same,"GTP binding signal, raw median fluorescence (lower = inhibition) (MCF (arbitrary fluorescence units))",[4],132
same,outcome,[5],inactive
Cc1nc2c(=O)n(C)c(=O)nc-2n(C)n1,outcome,[3],inactive
same,"GTP binding signal, raw median fluorescence (lower = inhibition) (MCF (arbitrary fluorescence units))",[4],251
same,outcome,[5],inactive
CC[C@@H]1C(=O)OC[C@@H]1Cc1cncn1C,GFP response vs DMSO,[6],99.5% (inactive)
same,GFP response vs DMSO,[6]; [11],98.3%
same,GFP response vs DMSO,[6]; [12],100%
same,GFP response relative to DMSO,[7],102% (inactive)
same,GFP response relative to DMSO,[7]; [13],101%
same,GFP response relative to DMSO,[7]; [14],102%
same,GFP response vs DMSO,[8],104% (inactive)
same,"GFP response, % of DMSO",[9],103% (inactive)
same,"GFP response, % of DMSO",[10],99.3% (inactive)
same,"GFP response, % of DMSO",[10]; [11],98.3%
same,"GFP response, % of DMSO",[10]; [12],100%
C[C@H](O)[C@H]1CC[C@H]2[C@@H]3CCC4=CC(=O)CC[C@]4(C)[C@H]3CC[C@]12C,GFP response vs DMSO,[6],97.8% (inactive)
same,GFP response vs DMSO,[6]; [11],93%
same,GFP response vs DMSO,[6]; [12],99.6%
same,GFP response relative to DMSO,[7],117% (inactive)
same,GFP response relative to DMSO,[7]; [13],117%
same,GFP response relative to DMSO,[7]; [14],120%
same,GFP response vs DMSO,[8],95.7% (inactive)
same,"GFP response, % of DMSO",[9],93.7% (inactive)
same,"GFP response, % of DMSO",[10],96.5% (inactive)
same,"GFP response, % of DMSO",[10]; [11],89.9%
same,"GFP response, % of DMSO",[10]; [12],98.7%
Cc1sc(-n2c(C)cc(C=C3C(=O)NC(=O)NC3=O)c2C)c(C#N)c1C,outcome,[1],inactive
same,"fluorescence, percent of control (lower = inhibition)",[2],27.5%
same,"GTP binding signal, raw median fluorescence (lower = inhibition) (MCF (arbitrary fluorescence units))",[4],199
same,outcome,[5],inactive
O=C(O)c1cn(Cc2ccccc2F)c2ccccc12,outcome,[1],inactive
same,"fluorescence, percent of control (lower = inhibition)",[2],93%
same,outcome,[3],inactive
same,"GTP binding signal, raw median fluorescence (lower = inhibition) (MCF (arbitrary fluorescence units))",[4],68.4
same,outcome,[5],inactive
C#C[C@]1(O)CC[C@H]2[C@@H]3CCC4=CC(=O)CC[C@]4(C)[C@H]3CC[C@@]21C,GFP response vs DMSO,[6],97% (inactive)
same,GFP response vs DMSO,[6]; [11],95.9%
same,GFP response vs DMSO,[6]; [12],95.6%
same,GFP response relative to DMSO,[7],103% (inactive)
same,GFP response relative to DMSO,[7]; [13],102%
same,GFP response relative to DMSO,[7]; [14],101%
same,GFP response vs DMSO,[8],107% (inactive)
same,"GFP response, % of DMSO",[9],95.4% (inactive)
same,"GFP response, % of DMSO",[10],95.5% (inactive)
same,"GFP response, % of DMSO",[10]; [11],97.2%
same,"GFP response, % of DMSO",[10]; [12],92.6%
O=C(O)c1cn(Cc2ccc(Br)cc2)c2ccccc12,outcome,[1],inactive
same,"fluorescence, percent of control (lower = inhibition)",[2],91.7%
same,outcome,[3],inactive
same,"GTP binding signal, raw median fluorescence (lower = inhibition) (MCF (arbitrary fluorescence units))",[4],74
same,outcome,[5],inactive
O=c1[nH]c(=S)[nH]c(O)c1N=Nc1ccc(S(=O)(=O)N2CCc3ccccc32)cc1,outcome,[1],inactive
same,"fluorescence, percent of control (lower = inhibition)",[2],44.9%
same,outcome,[3],inactive
same,"GTP binding signal, raw median fluorescence (lower = inhibition) (MCF (arbitrary fluorescence units))",[4],312
same,outcome,[5],inactive
O=C(O)c1cn(Cc2ccc(F)cc2)c2ccccc12,outcome,[1],inactive
same,"fluorescence, percent of control (lower = inhibition)",[2],106%
same,outcome,[3],inactive
same,"GTP binding signal, raw median fluorescence (lower = inhibition) (MCF (arbitrary fluorescence units))",[4],91.8
same,outcome,[5],inactive
O=C1CN=C(c2ccccc2)c2cc(Br)ccc2N1Cc1cc(=O)n2ccccc2n1,outcome,[1],inactive
same,"fluorescence, percent of control (lower = inhibition)",[2],47.5%
same,"GTP binding signal, raw median fluorescence (lower = inhibition) (MCF (arbitrary fluorescence units))",[4],216
same,outcome,[5],inactive
CCOc1ccc(C2SCC(=O)Nc3c2c(C)nn3C2CCOC(C)(C)C2)cc1 (configuration not stated),outcome,[1],inactive
same,"fluorescence, percent of control (lower = inhibition)",[2],96.5%
same,outcome,[3],inactive
same,"GTP binding signal, raw median fluorescence (lower = inhibition) (MCF (arbitrary fluorescence units))",[4],195
same,outcome,[5],inactive
CC12CN3CC(C)(CN(C1)C31CCOCC1)C2=O,GFP response vs DMSO,[6],95.6% (inactive)
same,GFP response vs DMSO,[6]; [11],96.9%
same,GFP response vs DMSO,[6]; [12],96.6%
same,GFP response relative to DMSO,[7],99.2% (inactive)
same,GFP response relative to DMSO,[7]; [13],97.6%
same,GFP response relative to DMSO,[7]; [14],100%
same,GFP response vs DMSO,[8],96.2% (inactive)
same,"GFP response, % of DMSO",[9],99.5% (inactive)
same,"GFP response, % of DMSO",[10],101% (inactive)
same,"GFP response, % of DMSO",[10]; [11],103%
same,"GFP response, % of DMSO",[10]; [12],101%
Cc1cc(C)cc(N2C(=O)NC(=O)/C(=C\C=C\c3ccco3)C2=O)c1,outcome,[1],inactive
same,"fluorescence, percent of control (lower = inhibition)",[2],32.8%
same,outcome,[3],inactive
same,"GTP binding signal, raw median fluorescence (lower = inhibition) (MCF (arbitrary fluorescence units))",[4],206
same,outcome,[5],inactive
CCOCCCn1c(N)c(C(=O)Nc2sc3c(c2C(=O)OC)CCCC3)c2nc3ccccc3nc21,outcome,[1],inactive
same,"fluorescence, percent of control (lower = inhibition)",[2],64.4%
same,outcome,[3],inactive
same,"GTP binding signal, raw median fluorescence (lower = inhibition) (MCF (arbitrary fluorescence units))",[4],127
same,outcome,[5],inactive
O=C1C(=O)c2ccccc2-c2ccccc21,GFP response vs DMSO,[6],122% (inactive)
same,GFP response vs DMSO,[6]; [11],106%
same,GFP response vs DMSO,[6]; [12],116%
same,GFP response relative to DMSO,[7],171% (active)
same,GFP response relative to DMSO,[7]; [13],143%
same,GFP response relative to DMSO,[7]; [14],169%
same,GFP response vs DMSO,[8],117% (inactive)
same,"GFP response, % of DMSO",[9],126% (inactive)
same,"GFP response, % of DMSO",[10],88.7% (inactive)
same,"GFP response, % of DMSO",[10]; [11],89.9%
same,"GFP response, % of DMSO",[10]; [12],82.6%
O=C1CN=C(c2ccccc2F)c2cc(Cl)ccc2N1,GFP response vs DMSO,[6],99.3% (inactive)
same,GFP response vs DMSO,[6]; [11],99%
same,GFP response vs DMSO,[6]; [12],99.1%
same,GFP response relative to DMSO,[7],97.4% (inactive)
same,GFP response relative to DMSO,[7]; [13],98.7%
same,GFP response relative to DMSO,[7]; [14],98.3%
same,GFP response vs DMSO,[8],100% (inactive)
same,"GFP response, % of DMSO",[9],98% (inactive)
same,"GFP response, % of DMSO",[10],107% (inactive)
same,"GFP response, % of DMSO",[10]; [11],105%
same,"GFP response, % of DMSO",[10]; [12],111%
